rTrxR1 inhibitor: qHTS Assay for Inhibitors of Mammalian Selenoprotein Thioredoxin Reductase 1 (TrxR1): qHTS; 390,000 tested, 1% active; Potency, µM (titrated, usually from 114 µM), actives largely listed as inhibitors; Thioredoxin reductase 1, cytoplasmic (Rattus norvegicus), O89049; AID 588453, 2011; recombinant rTrxR1, NADPH fluorescence consumption, selenite substrate; further: nearly all actives have a fitted effect of over 65% in size
Target sequence (O89049 whole entry, looked up): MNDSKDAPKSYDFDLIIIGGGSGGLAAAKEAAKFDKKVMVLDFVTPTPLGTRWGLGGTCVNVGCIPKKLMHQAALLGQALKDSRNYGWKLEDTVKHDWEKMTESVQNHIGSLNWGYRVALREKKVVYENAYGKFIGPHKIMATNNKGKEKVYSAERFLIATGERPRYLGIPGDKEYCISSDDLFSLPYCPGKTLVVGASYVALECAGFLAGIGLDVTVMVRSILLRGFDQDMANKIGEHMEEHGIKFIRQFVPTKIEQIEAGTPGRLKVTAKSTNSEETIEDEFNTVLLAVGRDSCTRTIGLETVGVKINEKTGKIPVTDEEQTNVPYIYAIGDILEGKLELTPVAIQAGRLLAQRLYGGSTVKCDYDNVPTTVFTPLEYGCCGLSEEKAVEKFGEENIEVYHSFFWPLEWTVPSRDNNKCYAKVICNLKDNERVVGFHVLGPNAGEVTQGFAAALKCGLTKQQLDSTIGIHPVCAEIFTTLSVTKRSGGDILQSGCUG
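Rat TrxR1 (90 nM in the dispensed reagent) was pre-reduced with 400 uM NADPH for 5 min at room temperature, then incubated with compound for 15 min. After 400 uM selenite was added, NADPH fluorescence (Ex 340/Em 450 nm) was followed for 8 min.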
mIDH1 inhibitor: qHTS for Inhibitors of mutant isocitrate dehydrogenase 1 (IDH1): qHTS; IDH1-R132H enzyme, NADPH consumption, diaphorase/resazurin fluorescence; 390,000 tested, 0.093% active; AID 602179, 2012; Potency, µM (titrated, usually from 76.6 µM), hits mostly inhibitors; Isocitrate dehydrogenase [NADP] cytoplasmic (Homo sapiens), O75874; further: nearly all actives have a fitted effect of over 65% in size
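IDH1-R132H (0.5 ug/mL dispensed) in pH 7.5 Tris buffer was preincubated 30 min with compound, then given a substrate mix of 0.016 mM NADPH and 2 mM alpha-KG for 80 min at room temperature; remaining NADPH was read by diaphorase/resazurin fluorescence.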
Eya2 phos inh: qHTS Assay for Inhibitors of the Phosphatase Activity of Eya2 | Protein phosphatase EYA2 (Homo sapiens), O00167 | recombinant Eya2, OMFP fluorescence dephosphorylation (OMFP is methylfluorescein phosphate) | Potency, µM (highest dose often 76.9 µM), most hits filed as inhibitors | 330,000 tested, 0.006% active
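Eya2 (0.2 uM) preincubated 10 min at ambient with compound, then OMFP substrate added at 50 uM; 10 min reaction in 50 mM HEPES pH 7.5, 50 mM NaCl, 5 uM MgCl2, 0.05% BSA, 1 mM DTT. Fluorescence read at Ex 485/Em 525 nm.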
RGS4 inhibitor: Inhibitors of Regulator of G Protein Signaling (RGS) 4: qHTS; Regulator of G-protein signaling 4 (Homo sapiens), P49798; Transcreener GDP fluorescence polarization, RGS4-accelerated GTP hydrolysis; Potency, µM (highest dose often 114 µM), actives largely listed as inhibitors; 390,000 tested, 0.039% active; AID 504845, 2011; further: nearly all actives have a fitted effect of over 75% in size
Target sequence (P49798 whole entry, looked up): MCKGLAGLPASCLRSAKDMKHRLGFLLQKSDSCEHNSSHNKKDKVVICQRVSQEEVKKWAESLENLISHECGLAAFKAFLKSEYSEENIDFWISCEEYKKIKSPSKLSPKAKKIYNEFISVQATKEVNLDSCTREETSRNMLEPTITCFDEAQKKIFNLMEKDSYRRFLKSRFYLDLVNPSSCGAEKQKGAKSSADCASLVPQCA
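MLSMR compounds (23 nl, pin-transferred) preincubated 10 min at room temperature with a 500nM (2x) first reagent, then RGS4 at 900nM (2x) plus Transcreener GDP mix added; fluorescence polarization (620/688 nm) read before and after 90 min at 30 °C.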
TrxR1 substrate: qHTS Assay for Substrates of Mammalian Selenoprotein Thioredoxin Reductase 1 (TrxR1): qHTS. Thioredoxin reductase 1, cytoplasmic (Rattus norvegicus), O89049. purified TrxR1 substrate turnover, NADPH consumption readout. Potency, µM (highest dose often 114 µM). 390,000 tested, 0.01% active. AID 588456, 2011; further: nearly all actives have a fitted effect of over 50% in size
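Rat TrxR1, dispensed at 90 nM, was prereduced with 400 uM NADPH (final) for 5 min at ~22 deg C, then incubated with compound 15 min before 400 uM selenite. A first-read NADPH fluorescence drop versus no-compound background flagged substrates.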
A number is an active result; – = inactive; ? = inconclusive; · = no result given; [ ] = dose if it differs, or a comment. A selection: hits, their analogues and other compounds. The true share with any hit is near 1.1%. The call rests on the fitted dose curve; in most records, active means well fitted curve in the direction sought with a large enough effect; inconclusive means small, poorly fitted or top-dose-only effect, or another doubt; inactive means no such curve, though single readings can be large; an effect the other way counts as inactive or inconclusive.

SMILES | rTrxR1 inhibitor | mIDH1 inhibitor | Eya2 phos inh | RGS4 inhibitor | TrxR1 substrate
CC1CN(c2nnc(-c3ccccc3)c3ccccc23)CC(C)O1 (stereo unspecified) | – | – | – | ? | –
Cc1cc(C)n2nc3nc(N4CCCCC4)nc(-c4ccco4)c3c2n1 | 10µM | – | – | ? | –
CCCCCCN(C(=O)CCl)c1ccccc1 | 18µM | – | – | – | –
CCCC(=O)N(Cc1cc(=O)[nH]c2ccccc12)c1ccc(OC)cc1 | – | – | – | – | –
O=C(CSc1ncn[nH]1)N1N=C2/C(=C\c3ccco3)CCCC2C1c1ccco1 (stereo unspecified) | – | – | · | – | –
O=C(CCNc1ccc(Br)cc1)c1cccc([N+](=O)[O-])c1 | 16µM | – | – | – | –
CCCCn1c(N)c(C(=S)NC(=O)CC(C)(C)C)c(=O)n(C)c1=O | 40µM | – | – | – | –
O=C1CCCN1CCCNC(=S)Nc1ccc(Br)cc1Cl | 40µM | – | – | – | –[0.0914 µM]
Cc1cc(C)c(S(=O)(=O)ON2C(=O)c3ccccc3C2=O)cc1C | 3.5µM | – | – | ? | –
CCOc1ccc(C(=O)OC(C)CN2CCCCC2)cc1 (stereo unspecified) | – | – | – | – | –
COc1ccc(N(Cc2cc(=O)[nH]c3ccccc23)C(=O)CCl)cc1 | 6.31µM | – | – | – | –
COc1ccccc1CN(C)C(=O)c1ccc2c(c1)NC(=O)CS2 | – | – | – | – | –
Cc1ccc(OCC(=O)N/N=C/c2ccco2)cc1 | – | – | – | – | –
CC(=O)Nc1ccc(S(=O)(=O)Nc2nc3ccccc3nc2Nc2ccc(C(=O)O)c(O)c2)cc1 | 79µM | – | – | – | –
O=C(C=Cc1cccc(Cl)c1)c1ccccc1 | 39.8µM | – | · | ? | –
Cc1ccsc1C(=O)OCC(=O)N1CCN(C(=O)c2ccco2)CC1 | – | – | – | – | –
Cc1ccc(-c2csc(=Nc3ccccc3)n2Cc2ccc3c(c2)OCO3)cc1C | – | – | · | – | –
CC(C)CN(C(=O)CSc1nc(-c2ccccc2)cn1N)c1c(N)n(Cc2ccccc2)c(=O)[nH]c1=O | – | – | – | – | –
C=CS(=O)(=O)c1sc(Cl)c(N2CCOCC2)c1[N+](=O)[O-] | 0.32µM | ? | – | ? | –
O=C(/C=C/c1ccccc1Cl)c1cccnc1 | 7.08µM | – | – | ? | –
CN(C)S(=O)(=O)c1ccc(C(=O)/C=C/c2cccnc2)cc1 | 8.9µM | – | – | – | –
O=C1CC(N2CCN(c3ccccn3)CC2)C(=O)N1CC(c1ccccc1)c1ccccc1 (stereo unspecified) | 25µM | – | – | – | –
CCn1c(SCC(=O)NCc2ccco2)nnc1C1CCCC1 | ? | – | – | – | –
O=C(CN1CCN(c2ccccc2O)CC1)NNC(=O)c1ccc(Cl)cc1 | –[11.4 µM] | – | – | – | –[11.4 µM]
CS(=O)(=O)c1ncc(Cl)c(C(=O)N2CCN(c3cccc(Cl)c3)CC2)n1 | 0.89µM | – | · | ? | –
SMILES | rTrxR1 inhibitor | mIDH1 inhibitor | Eya2 phos inh | RGS4 inhibitor | TrxR1 substrate
O=C(N/N=C/c1ccc(N2CCOCC2)o1)c1ccccc1[N+](=O)[O-] | 8.9µM | – | – | ? | –
Cc1ccc(CN(C)C(=O)c2ccc3c(c2)NC(=O)CS3)o1 | 17.8µM | – | – | –[11.4 µM] | –
O=C(/C=C/c1ccc(Cl)cc1)c1cccnc1 | 31.6µM | – | – | ? | –
COc1ccc(-c2csc3nc(-c4cccnc4)nc(N4CCC(C(N)=O)CC4)c23)cc1OC | – | ? | – | – | –
Clc1cccc(-n2cc(-c3ccccc3)c3c(NC4CCCC4)ncnc32)c1 | – | – | · | – | –
COC(=O)C(NNc1ccccc1C)(NC(=O)c1ccc(F)cc1)C(F)(F)F (stereo unspecified) | 28µM | – | – | ? | –
Cc1cccc(-n2c(SCC(=O)NCc3ccco3)nnc2-c2ccco2)c1 | – | – | – | – | –
CCOC(=O)c1c(C)[nH]c(C)c1S(=O)(=O)N1CCCC(C(=O)Nc2cccc(C)n2)C1 (stereo unspecified) | – | – | · | – | –
CCOC(=O)c1c(S(=O)(=O)NCC(=O)Nc2ccc(C)c(Cl)c2)c(C)n(C)c1C | – | – | · | – | –
CC(C)(C)c1ccc(C(=O)CC(Sc2ccc(Cl)cc2)C(=O)O)cc1 (stereo unspecified) | 56µM | – | – | ? | –
CCOc1ccc(-n2cnc3sc(C)c(C)c3c2=O)cc1 | – | – | – | – | –
O=C(O)CC/C(=N\Nc1ccc(S(=O)(=O)N2CCOCC2)cc1[N+](=O)[O-])c1cccs1 | ? | – | – | – | 79.4µM
Cc1ccc(S(=O)(=O)ON2C(=O)c3ccccc3C2=O)c(C)c1 | 3.5µM | – | – | ? | –
Cc1cc(C)cc(NC(=O)COC(=O)[C@@H](NC(=O)c2ccco2)C(C)C)c1 | – | – | – | – | –
C#CCOCCOCCOCCNc1nc(N2CCN(C(=O)CCCCCCCCCCNC(=O)[C@H]([C@@H](C)CC)n3cc(CCCCCN)nn3)CC2)nc(N2CCN(C(=O)CCCCCCCCCCNC(=O)[C@@H]([C@H](C)CC)n3cc(CCCCCN)nn3)CC2)n1 | · | · | 28µM | · | ·
COc1ccc(-c2nc3sc(CCNC(=O)C(=O)Nc4ccc(OC)c(OC)c4)c(C)n3n2)cc1 | – | – | · | – | –
COc1ccc2c([N+](=O)[O-])c(N3CCOCC3)[nH]c2c1 | · | – | · | · | ·
COC(=O)c1ccc([C@H]2Nc3ccc(S(=O)(=O)Nc4ccc(C)cc4)cc3[C@H]3C=CC[C@H]32)cc1 | 50µM | – | · | – | –
C#CCOCCOCCOCCNc1nc(N2CCN(C(=O)CCCCCCCCCCNC(=O)Cn3cc(CCCCCN)nn3)CC2)nc(N2CCN(C(=O)CCCCCCCCCCNC(=O)Cn3cc(CCCCCN)nn3)CC2)n1 | 11µM | – | – | – | –
N#Cc1c(C(F)(F)F)cc(-c2cccs2)nc1SCc1ccc(Cl)nc1 | 50µM | – | – | – | –
O=C1CC(N(O)C2CC(=O)N(Cc3ccccc3)C2=O)C(=O)N1Cc1ccccc1 (stereo unspecified) | ? | – | – | –[11.4 µM] | –
COc1ccccc1N1C(=O)C2CC(C)=C(C)CC2C1=O (stereo unspecified) | – | – | – | – | –
CCOC(=O)N1CCN(/[N+]([O-])=N/Oc2ccc(C(F)(F)F)cc2[N+](=O)[O-])CC1 | – | · | · | · | –
CCn1c(=O)c([N+](=O)[O-])c(Cl)c2ccccc21 | 2.5µM | – | – | ? | –
CCN1C(=O)[C@@H]2[C@@H](c3ccc(-c4ccc(OC)cc4)c(OC)c3)N3CCCC[C@@]3(C(=O)OC)[C@@H]2C1=O | – | – | – | – | –
Cc1cc(C)nc(SCc2nnc(SCC(=O)NCc3ccco3)n2-c2ccccc2)n1 | 50µM | – | – | – | –
O=C(CC1SC(=NCC2CCCO2)NC1=O)Nc1cccc2ccccc12 (stereo unspecified) | – | – | – | – | –

Bioassay records: PubChem BioAssay, National Center for Advancing Translational Sciences (NCATS)
